Rtt109 HAT inh: inhibitors of C. albicans Rtt109/Vps75 HAT, primary screen, biochemical, ThioGlo CoA-SH fluorescence, plate reader | Histone acetyltransferase RTT109 (Candida albicans (strain SC5314 / ATCC MYA-2876)), … | purified Rtt109/Vps75, 4 h | inhibition, % at 34.9 µM | hit rate 0.16% among 330,000;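 active means inhibition of at least 50% in every replicate; inconclusive means best replicate reaches 50% inhibition but some replicates fall short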
PRMT1 FP inh: PRMT1 methyltransferase inhibitors, primary screen, biochemical, fluorescence polarization; Protein arginine N-methyltransferase 1 (Homo sapiens), Q99873; recombinant PRMT1, activity-based probe fluorescence polarization; inhibition, % at 2.79 µM; hit rate 1.3% among 370,000; AID 652257, 2013;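 active means inhibition above about 21% made by adding two undisclosed values, limit read from the data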
ALR H2O2 inh: inhibitors of human ALR sulfhydryl oxidase, primary screen, biochemical, H2O2 detection, HRP-luminol luminescence, single point; FAD-linked sulfhydryl oxidase ALR (Homo sapiens), P55789; purified ALR, DTT oxidation; inhibition, % (concentration not given with the values); hit rate 3.8% among 290,000;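 active means mean replicate inhibition above about 79%, with every replicate also reaching it, limit read from the data; inconclusive means only one of the two criteria met; inactive means mean below limit and not every replicate reaching it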
rCAG binder: binders of r(CAG) RNA repeats, primary screen, biochemical, fluorescence | r(CAG) RNA repeat, TO-PRO-1 dye displacement fluorescence | hit rate 1.3% among 370,000 | inhibition, % at 3 µM;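 active means inhibition above the plate cutoff, the mean of all test compounds on that plate plus 3 SD, cut at about 35% in these data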;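 further: 0% = DMSO alone and 100% = 100 µM mitoxantrone as full dye displacement; higher means more dye released from RNA so lower well fluorescence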
LANA-H2B inh: blockers of LANA interaction with H2A/H2B – biochemical, FP readout, HTS, primary screen | inhibition, % (no concentration beside the values) | AID 2629, 2010 | cell-free LANA-H2A/H2B peptide, fluorescence polarization | Protein LANA1 (Human herpesvirus 8 type P (isolate GK18)), Q9QR71 | hit rate 0.6% among 320,000; in the data active means inhibition mostly above about 10%, no sharp cut-off; inactive means mostly below about 6.7%
Target sequence (Q9QR71 whole entry, looked up): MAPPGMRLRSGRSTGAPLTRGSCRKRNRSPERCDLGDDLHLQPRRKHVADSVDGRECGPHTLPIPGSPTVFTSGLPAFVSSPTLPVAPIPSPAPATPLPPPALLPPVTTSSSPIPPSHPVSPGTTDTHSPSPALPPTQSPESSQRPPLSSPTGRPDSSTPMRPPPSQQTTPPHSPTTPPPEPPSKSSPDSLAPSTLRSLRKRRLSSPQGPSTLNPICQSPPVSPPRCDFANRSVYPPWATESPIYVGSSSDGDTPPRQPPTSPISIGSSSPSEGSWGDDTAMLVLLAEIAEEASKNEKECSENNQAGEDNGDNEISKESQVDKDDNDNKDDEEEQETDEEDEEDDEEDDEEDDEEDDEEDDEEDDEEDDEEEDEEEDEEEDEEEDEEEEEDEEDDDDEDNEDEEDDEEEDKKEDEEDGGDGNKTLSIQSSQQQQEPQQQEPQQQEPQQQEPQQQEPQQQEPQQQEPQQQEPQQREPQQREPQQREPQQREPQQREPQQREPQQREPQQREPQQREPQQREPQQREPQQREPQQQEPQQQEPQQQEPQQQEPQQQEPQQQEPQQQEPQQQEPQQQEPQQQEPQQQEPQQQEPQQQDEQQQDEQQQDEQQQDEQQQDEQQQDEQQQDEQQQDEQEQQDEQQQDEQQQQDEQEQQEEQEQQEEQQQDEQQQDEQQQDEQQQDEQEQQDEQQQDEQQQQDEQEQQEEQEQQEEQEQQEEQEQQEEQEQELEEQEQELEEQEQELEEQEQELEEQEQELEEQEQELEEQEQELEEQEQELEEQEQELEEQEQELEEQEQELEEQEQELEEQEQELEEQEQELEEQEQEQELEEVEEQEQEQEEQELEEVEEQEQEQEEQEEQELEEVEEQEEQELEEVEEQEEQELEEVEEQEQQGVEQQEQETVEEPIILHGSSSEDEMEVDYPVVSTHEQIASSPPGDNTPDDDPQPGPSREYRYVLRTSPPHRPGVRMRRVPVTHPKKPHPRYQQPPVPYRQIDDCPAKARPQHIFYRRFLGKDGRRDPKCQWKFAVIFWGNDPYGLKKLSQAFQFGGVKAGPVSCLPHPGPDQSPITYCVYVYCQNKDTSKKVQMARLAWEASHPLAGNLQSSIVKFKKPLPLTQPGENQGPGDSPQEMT
ABHD5 PLIN5 PPI: ABHD5-PLIN5 interaction inhibitors, primary screen, cell lysate, split luciferase complementation, luminescence. hit rate 0.78% among 360,000. Split G. princeps luciferase complementation, 4 h. Perilipin-5 (Homo sapiens) + 1-acylglycerol-3-phosphate O-acyltransferase ABHD5 (Homo …. inhibition, % at 4 µM;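 active means inhibition above the mean inhibition across every tested compound plus 3 SD, cut at about 22% in these data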;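 further: 0% = DMSO only wells and the 100% control is not disclosed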
An asterisk follows results filed as active; u = inconclusive; x = not tested or not shown. Compounds with a hit are over-represented: about 5.9% of the library has one in this group of screens.

SMILES	Rtt109 HAT inh	PRMT1 FP inh	ALR H2O2 inh	rCAG binder	LANA-H2B inh	ABHD5 PLIN5 PPI
Cc1noc(NS(=O)(=O)c2ccc(NC(=O)CSc3nc4c(cc3C#N)CCC4)cc2)c1C	-3	7	98*	26	0	1
CCc1ccc(CCC(=O)Nc2ccc(Cl)cc2)o1	7	-6	78*	-3	10	-8
O=C(N/N=C/c1cc2c3c(c1O)CCCN3CCC2)c1ccccc1O	x	17	x	18	x	3
COc1ccc(C2=CSC3=NCCN23)cc1OC	1	6	96*	1	10	-1
CCOc1cc(CNCC(O)c2ccccc2)cc(Cl)c1OC (stereo not drawn)	x	-1	99*	-4	-4	-3
C#CCNC(=O)C[C@H]1C(=O)N(CCCOC)C2=CCCC[C@@]21C(=O)OCC	x	0	x	2	x	x
NC(=S)N=Nc1ccc(NN=C(N)N)cc1	u	12	98*	4	7	-13
CCC(=O)N1CCC1(C)C(=O)Nc1ccc(OC(F)F)cc1 (stereo not drawn)	x	-3	x	1	x	-6
Nc1nc(N)c(N=O)c(OCC2CCCCC2)n1	-2	-2	92*	2	0	-1
CCN(CC)S(=O)(=O)c1ccc2c(c1)nc(SCn1nnc3ccccc3c1=O)n2CC	-8	22*	0	8	1	-5
COC[C@H]1CCCN1c1cccc2c1S(=O)(=O)N1CC[C@H](C1)O2	x	-4	x	2	x	x
CCOC(=O)[C@@]12CCCC=C1N(CCc1ccc(Cl)cc1)C(=O)[C@H]2CC(=O)N1CCSCC1	x	-3	x	8	x	x
Cc1cccc(C)c1NC(=O)CSc1nnc([C@H](C)NC(=O)OC(C)(C)C)o1	x	-2	-1	-1	3	2
CCc1c(C)sc2nc3c(C(=O)N4CCOCC4)cc(C(=O)c4ccccc4O)cn3c(=O)c12	8	-4	14	8	-1	1
O=C(N/N=C/c1ccc(O)cc1)c1cc(C2CC2)[nH]n1	5	1	99*	-1	-4	0
Cc1ccccc1-c1nc(CS(=O)CC(=O)NCCN2CCN(Cc3ccccc3)CC2)c(C)o1 (stereo not drawn)	3	3	99*	-8	-8	-2
O=C(NC1CCCCCCC1)c1ccccc1O	-2	-3	x	1	8	-4
ONC(=Nc1ccc(Cl)cc1)c1ccc(Cl)cc1	16	0	78*	2	-1	-1
COCCNC(=S)N(C)[C@H]1C[C@H]2c3cc(N4CCN(C)CC4)ccc3CCN2C(=O)[C@H]1[C@H](C)O	x	1	x	-2	x	6
Nc1[nH]c(C(=O)c2ccccc2)c(-c2cc(F)ccc2Br)c1C(=O)NCCc1c[nH]c2ccccc12	x	-1	x	13	x	x
Cc1nc2ccc(NC(=O)c3ccccc3)cc2s1	x	7	1	-3	-2	3
COc1ccc(NC(=O)C2Cc3c(-c4ccc5c(c4)OCO5)ccnc3O2)cc1 (stereo not drawn)	x	2	x	2	x	-8
C=CCC(Nc1ccccc1)c1ccc(OC)c(OC)c1 (stereo not drawn)	x	x	96*	x	-3	x
O=C(NCCc1ccccc1)OCc1cn(Cc2ccc(F)cc2)nn1	x	-3	x	2	x	x
O=C(C1CC1)N1CCN=C1SCc1ccccc1	-5	4	-1	-2	0	-1
SMILES	Rtt109 HAT inh	PRMT1 FP inh	ALR H2O2 inh	rCAG binder	LANA-H2B inh	ABHD5 PLIN5 PPI
CC1(C(=O)NS(=O)(=O)c2cccc(F)c2)CCN1C(=O)C/C=C/c1ccccc1 (stereo not drawn)	x	5	x	9	x	-2
Cn1c(-c2ccc3nc(N)sc3c2)nc2cc(N)ccc21	-1	1	99*	5	-1	-1
Cc1ccccc1-c1ccc2c(c1)[C@@H]1C[C@H](N(C)C(=O)Nc3ccccc3)[C@H]([C@H](C)O)CN1CC2	x	3	x	7	x	x
Cc1ccc(NC(=O)N2CC(C)OC(C)C2)cc1[N+](=O)[O-] (stereo not drawn)	x	0	x	4	x	x
C[N+](C)(CCOc1ccccc1)Cc1ccccc1	-4	11	x	12	x	-7
CC(C)NC(=O)C1(C)CSCC(=O)N1Cc1cccc(F)c1 (stereo not drawn)	x	-4	x	1	x	4
N/C(=N\O)c1cn(Cc2ccccc2Cl)c2ccccc12	-7	-3	99*	-2	-1	10
O=C([C@@H]1CCCN1C(=O)c1cccs1)N1CCN(S(=O)(=O)c2cccc(F)c2)CC1	-4	-1	-3	1	11*	9
COC(=O)c1sccc1NC(=O)Nc1ccccc1F	2	-2	12	3	12*	-2
COc1cccc(N2CCN(C(=O)c3ccc(CS(=O)c4ccccc4C)o3)CC2)c1 (stereo not drawn)	2	-4	91*	-4	1	4
COc1ccccc1NS(=O)(=O)c1cc(N/C(=N/S(=O)(=O)c2ccccc2)c2ccc(F)cc2)ccc1Cl	x	4	x	16	x	1
O=C(NCc1ccc(Cl)c(Cl)c1)c1cc(C2CCCCN2C(=O)c2ccccn2)on1 (stereo not drawn)	x	2	x	-1	x	-5
O=C(N/C(=C/c1ccco1)C(=O)N1CCCCCC1)c1cccs1	-14	7	97*	1	0	19
O=C(CCN1CCCCO1)N1CCCC(N2CCN(c3ccc(F)cc3)CC2)C1 (stereo not drawn)	17	-2	97*	-7	13*	8
CCCCNC(=O)C1(C)CCCCN1C(=O)c1oc2ccccc2c1C (stereo not drawn)	x	-1	x	-1	x	2
O=C(CCN1C(=O)NC2(CCCC2)C1=O)Nc1ccc(-c2nc3ccccc3s2)cc1	3	1	x	5	x	-1
COC(=O)C1CN(CCO)CCS(=O)(=O)N1Cc1cn(Cc2ccccc2Br)nn1 (stereo not drawn)	x	-3	x	2	x	x
CCCN1C(=O)CC(=O)N=C1SCC(=O)Nc1ccccc1F	-1	11	99*	23	-2	-2
COc1ccc(S(=O)(=O)N2CCCC2CNC(=O)C(=O)Nc2cccc(F)c2)cc1 (stereo not drawn)	0	-2	-9	1	-2	1
CC(C)C[C@@H]1Cc2[nH]c(=S)[nH]c(=O)c2[C@H](C)O1	x	0	x	1	x	-3
COc1ccc(CNC(=O)CSc2nc3c([nH]2)c(=O)n(C)c(=O)n3C)cc1	x	6	x	0	x	x

Screens: PubChem, several laboratories
